One test deals with Hexose transporter 1 (Plasmodium falciparum) (UniProt O97467). In words: ST_JUDE_LEISH: Cytotoxicity at 2uM final concentration against transgenic Leishmania Mexicana promastigotes LmPfHT that are glucose transport deficient and complemented with the Plasmodium falciparum hexose transporter. Activity is measured by DNA content using SYBR green in vitro. It is filed as functional.
Consider `Cc1cc(N[C@@H](Cc2ccccc2)C(=O)NCc2cccs2)nc(NCCc2cccnc2)n1`, for which the inhibition is 1.61%.

Take `CCN(CC)CCCC(C)Nc1ccnc2ccc(OC)cc12` (stereo not given): the inhibition is 8.91%.

For `c1ccc2c(CNc3ccnc(NCc4cccc5ccccc45)n3)cccc2c1`, the inhibition came out at 5.69%.

Take `CC(NCCC1CCC(NC(=O)N[C@H](C)C(O)(c2ccccc2)c2ccccc2)CC1)c1cccc2ccccc12` (stereo not given in full): the inhibition was 16.2%.

`COc1cc(CCON2C(N)=NC(N)=NC2(C)C)cc(OC)c1OC`: the inhibition stood at 0.73%.

With `Oc1ccccc1CCNCC1CCc2ccccc2C1` (stereo not given), the inhibition was -0.01%.

As for `N#Cc1ccc(/C=C/C(=O)NCCCCCN2CCCN(C(=O)Nc3ccc(Cl)c(C(F)(F)F)c3)CC2)cc1`, the inhibition was 1.14%.

As to `COc1cc(Cc2cnc(N)nc2N)cc(OCCCOc2ccccc2)c1OC`, the inhibition is 4.04%.

Regarding `CC(C)CN1CCC(COc2ccc3ncn(-c4cc(O[C@H](C)c5ccccc5C(F)(F)F)c(C(N)=O)s4)c3c2)CC1`, the inhibition amounted to 74.7%.

Regarding `O=C1OC2(CN1CC1CCN(Cc3ccc(O)cc3Cl)C1)c1ccccc1-c1ccccc12` (stereo not given), the inhibition was -2.55%.

As to `CC(CN1CCN(C)CC1)C(=O)Nc1ccc(-c2ccc(-c3nc4cc(F)ccc4[nH]3)cc2)cc1` (stereo not given), the inhibition amounted to 3.05%.

As for `COc1ccc(Cc2c(C)nc3nc(N)nc(N)c3c2C)cc1OC`, the inhibition came out at 15%.

Regarding `COc1ccc2cc(-c3nc(-c4c(Cl)cccc4Cl)[nH]c3-c3ccnc(NCCC4CCCN4C)c3)ccc2c1` (stereo not given), the inhibition was 12.8%.

For the molecule `C1=CN(Cc2ccccc2)C=CC1=C1C=Nc2ccccc21`, the inhibition worked out at 10.4%.

In the case of `COc1cc([N+](=O)[O-])ccc1NC(=O)c1cc(Cl)ccc1O`, the inhibition was determined as 6.83%.

For `CN1CCN(c2ccc(-c3cccc(NC(=O)c4cccc(Cl)c4)c3)nn2)CC1`, the inhibition was determined as 1.54%.

With `Cc1nc(-c2ccc(-c3ccc(C(=O)Nc4ccc(I)c(OCC5CCCN5C)c4)cc3)c(C)c2)no1` (stereo not given), the inhibition was 7.75%.

On to `COc1ccc2nccc(N3CCC(NCCNCc4cc5c(cn4)OCCO5)C3)c2n1` (stereo not given), for which the inhibition was 2.64%.

`O=C(COc1ccccc1Cl)N1CCc2cc3nccc(N4CCN5CCC[C@H]5C4)c3cc21`: the inhibition was determined as 5.14%.

In the case of `Nc1nc(N)c2c(ccc3c2ccn3CC2CC2)n1`, the inhibition is 6.17%.

On to `C[C@H](NC(=O)[C@H](Cc1ccccc1)NC(=O)OC(C)(C)C)C(=O)N[C@@H](CC1CCCCC1)C(O)CN` (stereo not given in full), for which the inhibition was 0.84%.

For the molecule `CC(CCCC(=O)Nc1ccc(CC(C)NCCc2cccc(Cl)c2)cc1)NCCc1cccc(Cl)c1` (stereo not given), the inhibition came to 0.02%.

`Clc1ccc(-c2cnc3ccc(NCCc4cccnc4)nn23)cc1`: the inhibition is -1.47%.

As for `Cn1cnc(CCNC(=O)c2cccc(-c3ccc(-c4nc5cc(F)ccc5[nH]4)cc3)c2)c1`, the inhibition turned out to be 1.88%.

Consider `CCCNc1ccc2nccc(CCN3CCC(NCc4ccc5c(n4)NC(=O)CS5)CC3)c2n1`, for which the inhibition is 2.84%.

Take `O=c1ccc(-c2nc3cc(Cl)c(Cl)cc3n2Cc2ccc(Cl)cc2Cl)c[nH]1`: the inhibition was -0.54%.

Regarding `CCNc1cc(C)nc(Nc2ccc(C)cc2)n1`, the inhibition came to 7.92%.

With `CN1CCCN(Cc2cccc(-c3cccc(NC(=O)c4ccc(C#N)cc4)c3)c2)CC1`, the inhibition was found to be 7.28%.

Turning to `CC(C)c1sc(N2CCN(C)CC2)nc1C(=O)Nc1cccc2c1CCCC2`, the inhibition was determined as 1.67%.

For `CC1(C)NC(N)=NC(=N)N1OCCCc1ccc(Cl)cc1Cl`, the inhibition was 1.95%.

In the case of `O=C1SC(=Cc2ccc(O)c(O)c2)C(=O)N1c1ccccc1`, the inhibition came out at 2.56%.

As to `O=C(NCCN1CCCCC1)c1ccc(Nc2nccc(Nc3ccc(Oc4ccccc4)cc3)n2)cc1`, the inhibition is 8.31%.

With `O=C(Nc1ccc(OC2CCN(Cc3ccc(F)cc3)CC2)c(Cl)c1)c1ccc(F)cc1`, the inhibition was 3.52%.

With `N[C@@H](Cc1ccc(O)cc1)C(=O)NC(c1ccccc1)c1c(O)ccc2ccccc12` (stereo not given in full), the inhibition is -0.91%.

Turning to `c1ccc(COc2ccnc(NCCCOc3cccc(CN4CCCCC4)c3)c2)cc1`, the inhibition was 1.04%.

For the molecule `O=C(NCCc1ccccc1F)c1ccc(N2CCN(c3ccncc3)CC2)cn1`, the inhibition came to 9.09%.

As to `COc1ccc(O)c(C(=O)c2cc(C#N)c(=O)n(-c3ccc(Oc4ccccc4)cc3)c2)c1`, the inhibition worked out at 8.65%.

On to `CCOc1c(CNCCCNc2cc(O)c3ccccc3n2)cc(I)cc1OC`, for which the inhibition is -1.22%.

For `COc1cc(Cc2cnc(N)nc2N)c2c(c1OC)OC(C)C=C2` (stereo not given), the inhibition was found to be 2.39%.

For the molecule `Cc1ccc(CON2C(=N)N=C(N)NC2(C)C)cc1C`, the inhibition came out at 3.55%.

In another test the target is Glucose transporter (Leishmania mexicana) (UniProt O61059). In words: ST_JUDE_LEISH: Cytotoxicity at 2uM final concentration against transgenic Leishmania Mexicana promastigotes LmGT2 that are glucose transport deficient and complemented with the L. Mexicana glucose transporter 2. Activity is measured by DNA content using SYBR green in vitro. It is filed as functional.
`Cc1cc(N[C@@H](Cc2ccccc2)C(=O)NCc2cccs2)nc(NCCc2cccnc2)n1`: the inhibition was determined as 1.02%.

On to `CCN(CC)CCCC(C)Nc1ccnc2ccc(OC)cc12` (stereo not given), for which the inhibition stood at 8.52%.

As for `c1ccc2c(CNc3ccnc(NCc4cccc5ccccc45)n3)cccc2c1`, the inhibition amounted to 7%.

Regarding `CC(NCCC1CCC(NC(=O)N[C@H](C)C(O)(c2ccccc2)c2ccccc2)CC1)c1cccc2ccccc12` (stereo not given in full), the inhibition is 13.4%.

As to `COc1cc(CCON2C(N)=NC(N)=NC2(C)C)cc(OC)c1OC`, the inhibition was 1.04%.

As to `Oc1ccccc1CCNCC1CCc2ccccc2C1` (stereo not given), the inhibition was 0.73%.

Regarding `N#Cc1ccc(/C=C/C(=O)NCCCCCN2CCCN(C(=O)Nc3ccc(Cl)c(C(F)(F)F)c3)CC2)cc1`, the inhibition worked out at 1.57%.

On to `COc1cc(Cc2cnc(N)nc2N)cc(OCCCOc2ccccc2)c1OC`, for which the inhibition came out at 4.99%.

On to `CC(C)CN1CCC(COc2ccc3ncn(-c4cc(O[C@H](C)c5ccccc5C(F)(F)F)c(C(N)=O)s4)c3c2)CC1`, for which the inhibition was found to be 60.6%.

For `O=C1OC2(CN1CC1CCN(Cc3ccc(O)cc3Cl)C1)c1ccccc1-c1ccccc12` (stereo not given), the inhibition stood at 2.67%.

As to `CC(CN1CCN(C)CC1)C(=O)Nc1ccc(-c2ccc(-c3nc4cc(F)ccc4[nH]3)cc2)cc1` (stereo not given), the inhibition came to 8.04%.

Consider `COc1ccc(Cc2c(C)nc3nc(N)nc(N)c3c2C)cc1OC`, for which the inhibition came to 12.1%.

In the case of `COc1ccc2cc(-c3nc(-c4c(Cl)cccc4Cl)[nH]c3-c3ccnc(NCCC4CCCN4C)c3)ccc2c1` (stereo not given), the inhibition turned out to be 8.98%.

In the case of `C1=CN(Cc2ccccc2)C=CC1=C1C=Nc2ccccc21`, the inhibition came to 8.71%.

Regarding `COc1cc([N+](=O)[O-])ccc1NC(=O)c1cc(Cl)ccc1O`, the inhibition was 7.02%.

On to `CN1CCN(c2ccc(-c3cccc(NC(=O)c4cccc(Cl)c4)c3)nn2)CC1`, for which the inhibition turned out to be 3.23%.

For the molecule `Cc1nc(-c2ccc(-c3ccc(C(=O)Nc4ccc(I)c(OCC5CCCN5C)c4)cc3)c(C)c2)no1` (stereo not given), the inhibition amounted to 5.6%.

Take `COc1ccc2nccc(N3CCC(NCCNCc4cc5c(cn4)OCCO5)C3)c2n1` (stereo not given): the inhibition turned out to be 3.54%.

On to `O=C(COc1ccccc1Cl)N1CCc2cc3nccc(N4CCN5CCC[C@H]5C4)c3cc21`, for which the inhibition turned out to be 6.01%.

As for `Nc1nc(N)c2c(ccc3c2ccn3CC2CC2)n1`, the inhibition is 0.91%.

In the case of `C[C@H](NC(=O)[C@H](Cc1ccccc1)NC(=O)OC(C)(C)C)C(=O)N[C@@H](CC1CCCCC1)C(O)CN` (stereo not given in full), the inhibition was -1.53%.

With `CC(CCCC(=O)Nc1ccc(CC(C)NCCc2cccc(Cl)c2)cc1)NCCc1cccc(Cl)c1` (stereo not given), the inhibition came to 1.32%.

Regarding `Clc1ccc(-c2cnc3ccc(NCCc4cccnc4)nn23)cc1`, the inhibition is 0.12%.

Turning to `Cn1cnc(CCNC(=O)c2cccc(-c3ccc(-c4nc5cc(F)ccc5[nH]4)cc3)c2)c1`, the inhibition is 0.3%.

`CCCNc1ccc2nccc(CCN3CCC(NCc4ccc5c(n4)NC(=O)CS5)CC3)c2n1`: the inhibition amounted to 8.69%.

Consider `O=c1ccc(-c2nc3cc(Cl)c(Cl)cc3n2Cc2ccc(Cl)cc2Cl)c[nH]1`, for which the inhibition was -0.93%.

Consider `CCNc1cc(C)nc(Nc2ccc(C)cc2)n1`, for which the inhibition was 5.86%.

`CN1CCCN(Cc2cccc(-c3cccc(NC(=O)c4ccc(C#N)cc4)c3)c2)CC1`: the inhibition is 6.98%.

In the case of `CC(C)c1sc(N2CCN(C)CC2)nc1C(=O)Nc1cccc2c1CCCC2`, the inhibition is 1.79%.

As for `CC1(C)NC(N)=NC(=N)N1OCCCc1ccc(Cl)cc1Cl`, the inhibition was 2.33%.

Turning to `O=C1SC(=Cc2ccc(O)c(O)c2)C(=O)N1c1ccccc1`, the inhibition worked out at 0.86%.

As for `O=C(NCCN1CCCCC1)c1ccc(Nc2nccc(Nc3ccc(Oc4ccccc4)cc3)n2)cc1`, the inhibition is 16.6%.

Regarding `O=C(Nc1ccc(OC2CCN(Cc3ccc(F)cc3)CC2)c(Cl)c1)c1ccc(F)cc1`, the inhibition was determined as 7.21%.

For `N[C@@H](Cc1ccc(O)cc1)C(=O)NC(c1ccccc1)c1c(O)ccc2ccccc12` (stereo not given in full), the inhibition is -0.99%.

As to `c1ccc(COc2ccnc(NCCCOc3cccc(CN4CCCCC4)c3)c2)cc1`, the inhibition was -0.05%.

As to `O=C(NCCc1ccccc1F)c1ccc(N2CCN(c3ccncc3)CC2)cn1`, the inhibition worked out at 8.65%.

Regarding `COc1ccc(O)c(C(=O)c2cc(C#N)c(=O)n(-c3ccc(Oc4ccccc4)cc3)c2)c1`, the inhibition turned out to be 9.41%.

In the case of `CCOc1c(CNCCCNc2cc(O)c3ccccc3n2)cc(I)cc1OC`, the inhibition came out at 1.41%.

As to `COc1cc(Cc2cnc(N)nc2N)c2c(c1OC)OC(C)C=C2` (stereo not given), the inhibition was determined as 2.25%.

Turning to `Cc1ccc(CON2C(=N)N=C(N)NC2(C)C)cc1C`, the inhibition is 3.93%.

A word on the inhibition: it is the drop in the measured response relative to a control, in per cent.

The record behind these values is ChEMBL document CHEMBL3433997, “St. Jude Leishmania screening dataset” (2016).
